According to the supplement of paper PMC10127200:
Where a name gives a salt, the structure may show the parent alone.

Assays:
Experiment in all cases: Euclidean distance of Cell Painting phenotypic profile (signed KS, 77 features) to DMSO centroid (dimensionless distance); 5 or 10 uM (library dependent); higher = stronger phenotypic change vs DMSO (phenoactivity)
Details in all cases: 48 h
786-O = system: 786-O
Method in brief: (§1)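 At 10 or 5 uM, as set by the library, and 0.1% DMSO final, compounds were applied for 48 h to five cancer lines and one healthy fibroblast line. Stained cells were imaged confocally at 20X in 9 fields per well, and Harmony extracted 77 features scored as signed Kolmogorov-Smirnov statistics against vehicle wells on the same plate. Profiles underwent plate-position correction, correlation weighting and replicate averaging at the top dose. Phenoactivity is the Euclidean distance from each such profile to the median vehicle profile.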

A549 = system: A549
Method in brief: as §1

DU145 = system: DU145
Method in brief: as §1

FB = system: FB
Method in brief: as §1

HEPG2 = system: HEPG2
Method in brief: as §1

OVCAR4 = system: OVCAR4
Method in brief: as §1

Compound | Euclidean distance (786-O) | Euclidean distance (A549) | Euclidean distance (DU145) | Euclidean distance (FB) | Euclidean distance (HEPG2) | Euclidean distance (OVCAR4)
O=C1CC[C@@H](C(=O)N2CSC[C@H]2C(=O)O)N1 [Pidotimod] | 1.14 | 0.696 | 0.731 | 0.833 | 0.84 | 0.854
O=C(Cc1ccc(-c2ccc(OCCN3CCOCC3)cc2)cn1)NCc1ccccc1 | 3.21 | 3.15 | 4.51 | 2.74 | 3.85 | 2.99
COC(=O)N[C@H](C(=O)N1CCC[C@H]1c1ncc(-c2ccc(-c3ccc(-c4cnc([C@@H]5CCCN5C(=O)[C@@H](NC(=O)OC)C(C)C)[nH]4)cc3)cc2)[nH]1)C(C)C | 1.52 | 1.63 | 1.12 | 1 | 0.904 | 1.5
NC1=NCC2c3ccccc3Cc3ccccc3N12 (stereo not drawn) [Epinastine HCl] | 1.16 | 1.15 | 1.13 | 1.2 | 0.717 | 1.43
CN(C/C=C/C#CC(C)(C)C)Cc1cccc2ccccc12 [Terbinafine] | 1.56 | 0.66 | 0.898 | 0.587 | 1.36 | 1.18
Oc1ccc(/C=C/c2cc(O)cc(O)c2)cc1 [Resveratrol] | 2.22 | 1.93 | 1.94 | 1.74 | 0.81 | 1.92
CC1(COc2ccc3c(c2)ncn3-c2ccc3cccc(N4CCC(N)CC4)c3n2)COC1 | 3.62 | 3.9 | 3.27 | 3.75 | 3.6 | 3.78
CC(C)N(C[C@H]1O[C@@H](n2cnc3c(N)ncnc32)[C@H](O)[C@@H]1O)[C@H]1C[C@@H](CCc2nc3cc(C(C)(C)C)ccc3[nH]2)C1 | 0.867 | 0.931 | 1.3 | 1.28 | 0.884 | 0.955
CNC(=O)[C@H](Cc1c[nH]c2ccccc12)NC(=O)[C@@H](CC(=O)NO)CC(C)C [Ilomastat (GM6001. Galardin)] | 1.02 | 1.06 | 1.22 | 0.836 | 0.633 | 1.3
CCNC(=O)Nc1ccc(-c2nc3c(c(N4CCOC[C@@H]4C)n2)CCN(C2COC2)C3)cc1 | 3.58 | 3.22 | 1.78 | 4.11 | 3.1 | 4.55
COc1c(O[C@@H]2O[C@H](CO)[C@@H](O)[C@H](O)[C@H]2O)cc2c(c1OC)-c1ccc(SC)c(=O)cc1[C@@H](NC(C)=O)CC2 [Thiocolchicoside] | 0.819 | 0.537 | 0.944 | 1.41 | 0.502 | 1.21
Cn1cc(C2=C(c3cccc(N)c3)C(=O)NC2=O)c2ccccc21 | 3.84 | 2.48 | 2.97 | 1.8 | 1.6 | 3.79
COc1ccccc1N1CCN(CC(O)COc2cccc3ccccc23)CC1 (stereo not drawn) [Naftopidil] | 1.4 | 1.01 | 0.795 | 1.01 | 0.934 | 0.99
CCCCOc1ccc(OCCCN2CCOCC2)cc1 [Pramoxine HCl] | 1.3 | 0.99 | 1.08 | 0.528 | 0.51 | 1.2
CC[C@@H](CO)NCCN[C@@H](CC)CO [Ethambutol HCl] | 1.4 | 1.22 | 0.738 | 0.916 | 1.17 | 0.884
COc1cc(C)c(/C=C/C(C)=C/C=C/C(C)=C/C(=O)O)c(C)c1C [Acitretin] | 1.13 | 0.972 | 0.881 | 2.31 | 1.39 | 1.13
C=CC(=O)Nc1cc(Nc2nccc(-n3cc(CN(C)C)c(-c4ccccc4)n3)n2)c(OC)cc1N1CCOCC1 | 0.904 | 1.76 | 1.79 | 1.2 | 1.27 | 2.16
OC(CCN1CCCCC1)(c1ccccc1)C1CC2C=CC1C2 (stereo not drawn) [Biperiden HCl] | 0.618 | 0.662 | 0.98 | 1.08 | 1.01 | 0.843
O=c1[nH]c(=O)n([C@H]2C[C@H](O)[C@@H](CO)O2)cc1F [Floxuridine] | 1.86 | 3 | 2.5 | 1.73 | 2.61 | 2.71
Cn1c(=O)cc(N2CCC[C@@H](N)C2)n(Cc2cc(F)ccc2C#N)c1=O [Trelagliptin] | 0.94 | 0.495 | 0.985 | 0.998 | 0.668 | 0.953
COC[C@H](NC(=O)c1cnc(C)s1)C(=O)N[C@@H](COC)C(=O)N[C@@H](Cc1ccccc1)C(=O)[C@@]1(C)CO1 [Oprozomib (ONX 0912)] | 5.53 | 4.48 | 5.47 | 4.12 | 4.53 | 4.85
N=C(NCCCCCCNC(=N)NC(=N)Nc1ccc(Cl)cc1)NC(=N)Nc1ccc(Cl)cc1 [Chlorhexidine] | 2.05 | 3.54 | 1.97 | 2.12 | 2.92 | 3.25
C[C@@H]1C[C@H]2[C@@H]3C[C@H](F)C4=CC(=O)C=C[C@]4(C)[C@@]3(F)[C@@H](O)C[C@]2(C)[C@@]1(OC(=O)c1ccco1)C(=O)SCF [fluticasone furoate] | 2.17 | 2.7 | 2.56 | 2.29 | 1.53 | 1.72
